Assay results taken from PubChem BioAssay AID1159580 (chemical genetic matrix, 2015).
Among all 5,500 compounds or so, about 2,000 (36%) were called active. Another 18% or so got no clear call; they are omitted. Rule as the data show it: active = normalized growth mostly below about 0.91 (no sharp cut-off); inconclusive = no clear call, values can overlap the other calls; inactive = mostly above about 0.92. The list shows a part of the results.

Assay: chemical genetic growth profiling, strain panel (AID 1159580);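 also: tested at 20 µM; growth read once vehicle control cultures reached saturation at 30 °C; 1 = growth at the plate median or of vehicle wells; lower values mean less growth of the strain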
Conditions: S. cerevisiae deletion strains, growth OD

Measured: normalized growth

CC1(C)CCC[C@@]2(C)C1[C@@H](O)C[C@]1(C)C2CC[C@@H]2[C@@]3(C)CC[C@H](C(C)(C)O)[C@@H]3CC[C@@]21C (some centres not stated)
inactive: locus YAL013W, strain DEP1, hits give low values 0.998 | locus YBR021W, strain FUR4, hits give low values 1.07 | locus YBR229C, strain ROT2, hits give low values 1 | locus YCL029C, strain bik1, hits give low values 0.971 | locus YDL035C, strain GPR1, hits give low values 1.01 | locus YDL074C, strain BRE1, hits give low values 1.02 | locus YDL101C, strain DUN1, hits give low values 1 | locus YDL185W, strain tfp1, hits give low values 0.943 | locus YDL192W, strain arf1, hits give low values 0.993 | locus YDR101C, strain arx1, hits give low values 1.01 | locus YDR150W, strain NUM1, hits give low values 0.992 | locus YDR162C, strain NBP2, hits give low values 1.04 | locus YDR318W, strain mcm21, hits give low values 1 | locus YDR388W, hits give low values 0.986 | locus YDR502C, strain sam2, hits give low values 0.989 | locus YEL061C, strain CIN8, hits give low values 1 | locus YER110C, hits give low values 0.977 | locus YER155C, strain BEM2, hits give low values 1.01 | locus YER167W, strain BCK2, hits give low values 0.997 | locus YGL078C, strain dbp3, hits give low values 1 | locus YGL086W, strain mad1, hits give low values 1.05 | locus YGL248W, strain PDE1, hits give low values 1 | locus YGR135W, strain pre9, hits give low values 0.993 | locus YGR252W, strain gcn5, hits give low values 1.06 | locus YHR030C, strain SLT2, hits give low values 0.992 | locus YHR079C, strain IRE1 (second series), hits give low values 1.01 | locus YHR094C, strain hxt1, hits give low values 0.981 | locus YHR129C, strain ARP1, hits give low values 0.997 | locus YHR200W, strain rpn10, hits give low values 0.984 | locus YIL066C, strain RNR3, hits give low values 1.03 | locus YIL073C, strain SPO22, hits give low values 0.941 | locus YIL125W, strain kgd1, hits give low values 0.972 | locus YIR030C, strain dcg1, hits give low values 0.996 | locus YJL095W, strain BCK1, hits give low values 1.02 | locus YJL134W, strain LCB3, hits give low values 0.991 | locus YJL168C, strain set2, hits give low values 1.01 | locus YJL187C, strain SWE1 (second series), hits give low values 1 | locus YJR043C, strain POL32, hits give low values 1.03 | locus YKL009W, strain mrt4, hits give low values 1.05 | locus YKL068W, hits give low values 0.98 | locus YKL085W, strain MDH1 (second series), hits give low values 1.04 | locus YKL085W, strain MDH1, hits give low values 1.04 | locus YKL190W, strain CNB1, hits give low values 0.997 | locus YKR001C, strain vps1, hits give low values 1.03 | locus YLR039C, strain RIC1, hits give low values 1.05 | locus YLR058C, strain SHM2, hits give low values 0.996 | locus YLR102C, strain apc9, hits give low values 0.995 | locus YLR262C, strain YPT6, hits give low values 1.04 | locus YLR268W, strain sec22, hits give low values 0.986 | locus YLR330W, strain CHS5, hits give low values 0.983 | locus YLR342W, strain FKS1 (second series), hits give low values 1.01 | locus YLR371W, strain rom2, hits give low values 0.984 | locus YLR418C, strain cdc73, hits give low values 1.06 | locus YML016C, strain PPZ1, hits give low values 0.995 | locus YML032C, strain rad52, hits give low values 0.983 | locus YML124C, strain tub3, hits give low values 1.01 | locus YMR078C, strain ctf18, hits give low values 1.01 | locus YMR223W, strain ubp8, hits give low values 0.998 | locus YMR263W, strain SAP30, hits give low values 1 | locus YMR307W, strain GAS1, hits give low values 1.12 | locus YNL067W, strain RPL9B, hits give low values 1.02 | locus YNL153C, strain GIM3, hits give low values 1.02 | locus YNL233W, strain BNI4, hits give low values 1.03 | locus YNL250W, strain rad50, hits give low values 0.982 | locus YNL271C, strain bni1, hits give low values 0.997 | locus YNL298W, strain CLA4, hits give low values 0.975 | locus YNL307C, strain MCK1, hits give low values 0.996 | locus YNL322C, strain KRE1, hits give low values 1 | locus YNR052C, strain pop2, hits give low values 0.994 | locus YOL012C, strain htz1 1.13 | locus YOL147C, strain pex11, hits give low values 0.993 | locus YOR061W, strain CKA2, hits give low values 0.999 | locus YOR069W, strain VPS5, hits give low values 0.993 | locus YOR136W, strain idh2, hits give low values 0.988 | locus YOR144C, strain elg1, hits give low values 0.997 | locus YOR184W, strain ser1, hits give low values 1.01 | locus YOR316C, strain cot1, hits give low values 0.985 | locus YPR119W, strain clb2, hits give low values 1 | locus YPR141C, strain kar3, hits give low values 0.982 | locus YPR163C, strain tif3, hits give low values 0.99 | locus YPR167C, strain met16, hits give low values 0.989 | strain wtn01, hits give low values 0.986
